# The full data set covers some 7,900 targets. This sample favours those with a hit. About 0.6% of all pairs of compound and target were hits. A number with no mark means an inactive call.
# What was measured:
# Assay in all cases: log2 fold change, soluble protein after heating vs DMSO (PISA); higher = thermal stabilisation; K562 cells, 10 uM, 30 min; active = over 0.2 and 3.5 SD of the protein, either way, in both replicates (recomputed)
# [1] = compound: C1=CC=C(C=C1)[C@H](COC2=CC3=C(C=C2)NC(=O)N3)NC(=O)C4=CC=CN(C4=O)CC5=CC(=C(C=C5)F)F
# How it was run: (§1)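 Aliquots of K562 cells (2×10^6 cells/mL) treated with 10 μM compound for 30 min were heated for 3 min over 48°C-58°C. After pooling and extraction in PBS with 0.5% NP-40 at 4°C, soluble protein from a 21,000xg, 90 min spin was quantified by TMTpro 16plex LC-MS/MS with channel sums equalised. Thermal stability is expressed against control samples, from duplicates, as a log2 fold change.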
# [2] = compound: CC1=C(SC2=C1C(=N[C@H](C3=NN=C(N32)C)CC(=O)N)C4=CC=C(C=C4)Cl)C
# How it was run: as §1
# [3] = compound: CC1=C2C(=CC=C1)N=C(N(C2=O)C3=CC=CC=C3C)CN4C=NC5=C(N=CN=C54)N
# How it was run: as §1
# [4] = compound: Cc1sc2c(c1C)C(c1ccc(Cl)cc1)=N[C@@H](CC(=O)OC(C)(C)C)c1nnc(C)n1-2
# How it was run: as §1
# [5] = compound: c1ccc([C@@H]2C[C@H]2NC2CCNCC2)cc1
# How it was run: as §1
# Sequence of UniProt Q6GMV3 (Q6GMV3 whole entry, looked up): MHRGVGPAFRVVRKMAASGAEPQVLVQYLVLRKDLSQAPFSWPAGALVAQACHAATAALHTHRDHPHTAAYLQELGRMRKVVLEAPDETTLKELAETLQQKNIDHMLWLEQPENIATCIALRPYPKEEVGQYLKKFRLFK
# Sequence of UniProt P43686 (P43686 whole entry, looked up): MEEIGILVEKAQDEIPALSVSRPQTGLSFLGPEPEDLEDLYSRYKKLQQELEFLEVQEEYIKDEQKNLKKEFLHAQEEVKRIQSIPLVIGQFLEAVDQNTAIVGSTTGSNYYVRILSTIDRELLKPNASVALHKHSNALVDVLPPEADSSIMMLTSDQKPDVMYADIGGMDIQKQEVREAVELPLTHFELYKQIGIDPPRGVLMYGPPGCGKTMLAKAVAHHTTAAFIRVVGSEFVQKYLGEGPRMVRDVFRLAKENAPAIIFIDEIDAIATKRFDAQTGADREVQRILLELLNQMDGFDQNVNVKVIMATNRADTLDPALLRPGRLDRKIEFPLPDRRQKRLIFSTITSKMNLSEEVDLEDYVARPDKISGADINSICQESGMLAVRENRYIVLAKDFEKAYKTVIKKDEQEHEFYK
# Sequence of UniProt Q5H8A4 (Q5H8A4 whole entry, looked up): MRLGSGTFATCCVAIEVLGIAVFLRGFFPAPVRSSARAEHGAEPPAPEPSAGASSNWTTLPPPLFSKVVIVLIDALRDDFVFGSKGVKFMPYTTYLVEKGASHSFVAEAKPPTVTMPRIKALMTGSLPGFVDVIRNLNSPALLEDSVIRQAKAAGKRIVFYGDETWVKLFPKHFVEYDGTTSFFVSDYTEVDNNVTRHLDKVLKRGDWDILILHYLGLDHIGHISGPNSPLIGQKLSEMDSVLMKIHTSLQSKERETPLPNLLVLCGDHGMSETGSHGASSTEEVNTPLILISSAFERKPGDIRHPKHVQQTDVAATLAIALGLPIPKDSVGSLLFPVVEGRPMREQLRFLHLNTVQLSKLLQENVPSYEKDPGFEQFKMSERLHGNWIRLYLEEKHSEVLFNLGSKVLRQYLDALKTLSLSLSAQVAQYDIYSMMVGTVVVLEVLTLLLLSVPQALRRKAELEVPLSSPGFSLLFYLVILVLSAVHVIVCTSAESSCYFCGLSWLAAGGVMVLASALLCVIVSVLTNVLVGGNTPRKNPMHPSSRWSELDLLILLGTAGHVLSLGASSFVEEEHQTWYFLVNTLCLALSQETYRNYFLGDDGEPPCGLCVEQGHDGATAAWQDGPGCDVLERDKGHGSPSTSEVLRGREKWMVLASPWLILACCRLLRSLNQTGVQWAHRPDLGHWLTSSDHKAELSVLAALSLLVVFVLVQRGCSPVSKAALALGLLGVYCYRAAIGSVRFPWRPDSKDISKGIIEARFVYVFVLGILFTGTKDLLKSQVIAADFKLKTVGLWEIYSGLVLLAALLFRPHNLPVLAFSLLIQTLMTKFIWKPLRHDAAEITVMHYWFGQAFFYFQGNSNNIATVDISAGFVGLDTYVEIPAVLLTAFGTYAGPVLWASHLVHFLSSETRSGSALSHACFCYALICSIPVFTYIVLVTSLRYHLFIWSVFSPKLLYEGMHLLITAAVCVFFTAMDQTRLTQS
# Sequence of UniProt P54619 (P54619 whole entry, looked up): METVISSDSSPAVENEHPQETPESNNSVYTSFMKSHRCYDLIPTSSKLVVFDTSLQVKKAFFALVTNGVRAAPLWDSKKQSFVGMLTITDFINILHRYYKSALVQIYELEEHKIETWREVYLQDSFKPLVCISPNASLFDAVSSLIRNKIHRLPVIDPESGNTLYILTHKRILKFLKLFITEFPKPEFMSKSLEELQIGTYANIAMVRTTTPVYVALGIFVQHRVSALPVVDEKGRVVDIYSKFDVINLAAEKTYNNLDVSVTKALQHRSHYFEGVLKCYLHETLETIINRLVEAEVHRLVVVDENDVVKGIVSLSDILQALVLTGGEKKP
# Sequence of UniProt O43741 (O43741 whole entry, looked up): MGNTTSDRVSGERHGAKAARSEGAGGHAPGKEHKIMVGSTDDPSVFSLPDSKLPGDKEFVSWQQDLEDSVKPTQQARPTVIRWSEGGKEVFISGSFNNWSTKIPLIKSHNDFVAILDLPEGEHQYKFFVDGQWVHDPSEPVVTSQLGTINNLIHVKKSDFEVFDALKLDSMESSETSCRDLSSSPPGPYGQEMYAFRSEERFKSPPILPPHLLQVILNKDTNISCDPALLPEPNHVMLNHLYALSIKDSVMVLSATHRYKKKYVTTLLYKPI
# Sequence of UniProt Q96HA1 (Q96HA1 whole entry, looked up): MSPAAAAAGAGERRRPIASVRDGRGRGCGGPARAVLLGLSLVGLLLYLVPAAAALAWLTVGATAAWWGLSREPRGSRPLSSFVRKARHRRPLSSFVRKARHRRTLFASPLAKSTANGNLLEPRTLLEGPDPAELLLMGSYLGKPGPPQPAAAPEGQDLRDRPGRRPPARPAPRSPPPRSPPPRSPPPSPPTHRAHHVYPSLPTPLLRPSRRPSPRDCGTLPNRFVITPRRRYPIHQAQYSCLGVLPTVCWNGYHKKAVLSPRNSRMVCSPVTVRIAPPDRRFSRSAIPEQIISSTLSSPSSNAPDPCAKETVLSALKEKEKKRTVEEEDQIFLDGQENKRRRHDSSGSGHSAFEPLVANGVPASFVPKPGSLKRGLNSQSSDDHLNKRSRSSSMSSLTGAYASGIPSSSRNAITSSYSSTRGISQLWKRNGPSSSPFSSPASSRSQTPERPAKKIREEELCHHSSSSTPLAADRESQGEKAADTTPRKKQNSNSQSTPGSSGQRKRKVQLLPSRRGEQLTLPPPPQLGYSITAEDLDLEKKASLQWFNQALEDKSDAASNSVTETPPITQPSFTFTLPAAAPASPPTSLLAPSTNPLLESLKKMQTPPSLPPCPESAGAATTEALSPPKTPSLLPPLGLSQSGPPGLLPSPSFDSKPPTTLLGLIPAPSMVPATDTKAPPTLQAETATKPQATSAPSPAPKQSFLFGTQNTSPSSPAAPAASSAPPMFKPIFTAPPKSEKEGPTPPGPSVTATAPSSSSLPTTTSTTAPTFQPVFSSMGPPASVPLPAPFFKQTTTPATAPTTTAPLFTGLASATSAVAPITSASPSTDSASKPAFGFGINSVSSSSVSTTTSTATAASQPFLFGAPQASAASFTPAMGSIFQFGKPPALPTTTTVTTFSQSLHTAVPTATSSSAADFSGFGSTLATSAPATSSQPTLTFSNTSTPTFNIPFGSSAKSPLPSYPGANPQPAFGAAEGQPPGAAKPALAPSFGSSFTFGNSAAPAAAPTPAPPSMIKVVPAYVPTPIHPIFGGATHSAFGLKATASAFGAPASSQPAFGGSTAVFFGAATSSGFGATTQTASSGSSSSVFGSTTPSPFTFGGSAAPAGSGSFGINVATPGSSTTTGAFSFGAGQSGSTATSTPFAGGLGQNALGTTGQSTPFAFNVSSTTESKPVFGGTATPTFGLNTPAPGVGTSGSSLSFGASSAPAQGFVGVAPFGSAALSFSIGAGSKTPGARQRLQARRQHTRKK
# Sequence of UniProt Q2TAL8 (Q2TAL8 whole entry, looked up): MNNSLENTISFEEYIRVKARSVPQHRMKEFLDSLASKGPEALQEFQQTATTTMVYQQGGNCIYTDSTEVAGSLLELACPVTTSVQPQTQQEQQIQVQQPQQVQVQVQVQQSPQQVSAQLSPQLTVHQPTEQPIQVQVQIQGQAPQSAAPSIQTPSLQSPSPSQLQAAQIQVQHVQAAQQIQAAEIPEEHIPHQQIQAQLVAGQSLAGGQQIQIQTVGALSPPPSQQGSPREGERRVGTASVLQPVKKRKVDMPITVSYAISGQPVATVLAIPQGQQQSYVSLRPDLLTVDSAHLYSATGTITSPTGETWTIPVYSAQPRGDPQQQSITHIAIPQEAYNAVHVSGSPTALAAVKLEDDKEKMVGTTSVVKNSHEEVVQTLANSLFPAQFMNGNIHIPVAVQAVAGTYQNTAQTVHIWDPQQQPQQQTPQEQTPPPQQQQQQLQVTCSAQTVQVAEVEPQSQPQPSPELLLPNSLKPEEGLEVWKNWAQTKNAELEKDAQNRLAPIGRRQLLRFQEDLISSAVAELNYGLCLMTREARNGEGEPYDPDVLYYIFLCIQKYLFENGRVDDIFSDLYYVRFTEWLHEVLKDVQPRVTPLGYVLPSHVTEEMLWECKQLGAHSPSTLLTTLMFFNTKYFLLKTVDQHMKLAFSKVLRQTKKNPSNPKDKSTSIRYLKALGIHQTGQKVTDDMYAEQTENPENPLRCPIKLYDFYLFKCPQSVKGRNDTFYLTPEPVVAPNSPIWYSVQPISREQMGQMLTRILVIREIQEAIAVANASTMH
# Sequence of UniProt Q14181 (Q14181 whole entry, looked up): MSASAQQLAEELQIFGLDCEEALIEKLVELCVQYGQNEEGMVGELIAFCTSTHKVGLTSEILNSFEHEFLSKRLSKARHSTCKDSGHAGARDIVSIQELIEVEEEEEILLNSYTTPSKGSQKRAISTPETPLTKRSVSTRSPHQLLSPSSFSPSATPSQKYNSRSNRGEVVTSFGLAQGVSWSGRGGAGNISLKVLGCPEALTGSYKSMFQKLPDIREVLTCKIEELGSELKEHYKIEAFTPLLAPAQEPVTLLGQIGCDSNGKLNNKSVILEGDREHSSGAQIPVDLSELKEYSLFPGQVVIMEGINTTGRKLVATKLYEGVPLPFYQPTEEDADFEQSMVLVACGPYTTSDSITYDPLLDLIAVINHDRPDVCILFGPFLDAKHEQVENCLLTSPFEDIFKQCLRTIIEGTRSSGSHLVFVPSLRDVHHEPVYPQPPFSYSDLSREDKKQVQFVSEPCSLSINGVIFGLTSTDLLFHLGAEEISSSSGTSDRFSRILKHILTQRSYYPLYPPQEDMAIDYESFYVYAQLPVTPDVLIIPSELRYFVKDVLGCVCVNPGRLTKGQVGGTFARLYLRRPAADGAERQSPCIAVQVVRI
# Sequence of UniProt O15305 (O15305 whole entry, looked up): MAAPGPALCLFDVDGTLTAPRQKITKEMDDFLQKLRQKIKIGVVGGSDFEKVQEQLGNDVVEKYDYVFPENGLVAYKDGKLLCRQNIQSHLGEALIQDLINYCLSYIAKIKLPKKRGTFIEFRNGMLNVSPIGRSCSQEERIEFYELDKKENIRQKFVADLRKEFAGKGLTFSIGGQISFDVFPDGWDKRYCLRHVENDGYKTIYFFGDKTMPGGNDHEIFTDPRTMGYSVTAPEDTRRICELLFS
Target,log2 fold change [1],log2 fold change [2],log2 fold change [3],log2 fold change [4],log2 fold change [5]
PRKAB2 (UniProt O43741),-0.133,0.084,-0.087,-0.117,-0.077
PFAS (UniProt O15067),-0.08,0.021,0.144,0.014,-0.065
PLCXD1 (UniProt Q9NUJ7),-0.061,,,,
PMVK (UniProt Q15126),-0.156,0.004,0.116,0.063,0.028
QRICH1 (UniProt Q2TAL8),-0.029,-0.148,0,-0.02,-0.016
PIR (UniProt O00625),0.016,0.064,0.027,-0.029,0.002
PRKD2 (UniProt M0R346),0.081,,,,
PSMD6 (UniProt Q15008),0.019,-0.088,-0.116,-0.006,0.001
PSMD8 (UniProt P48556),0.014,-0.07,-0.01,-0.001,0.071
PLCB3 (UniProt Q01970),-0.019,-0.015,0,-0.048,-0.062
PIK3R1 (UniProt P27986),-0.059,0.019,0.138,0.005,-0.027
PTRHD1 (UniProt Q6GMV3),-0.002,0.056,0.046,-0.073,0.033
POM121 (UniProt Q96HA1),0.023,-0.033,0.026,0.054,-0.002
POLA2 (UniProt Q14181),-0.023,0.048,0.114,-0.006,0.034
PIGG (UniProt Q5H8A4),0.12,0.031,-0.091,0.006,-0.003
PCLAF (UniProt Q15004),0.055,-0.022,-0.045,0.02,0.07
PRPF31 (UniProt Q8WWY3),-0.07,0.028,0.174,-0.087,0.005
PSMC4 (UniProt P43686),0.022,-0.117,-0.022,0.006,0.001
PRKAG1 isoform 3 (UniProt P54619),-0.008,0.067,0.019,-0.011,-0.017
PMM2 (UniProt O15305),0.003,0.046,-0.027,0.06,0.009
PRPSAP2 (UniProt O60256),0.009,-0.026,-0.027,-0.012,0
PDIK1L (UniProt Q8N165),-0.255,0.001,0.044,0.062,-0.005
PPP2R5C isoform 2 (UniProt Q13362),-0.065,,,,
PPP1R12A (UniProt O14974),0.005,0.057,0.047,0.035,-0.008
PIK3CD (UniProt O00329),-0.166,-0.126,0.424 (active),-0.086,0.018
PRKACA (UniProt P17612),-0.01,0.005,-0.053,-0.009,0.035
